From PubChem BioAssay AID504332 (National Center for Advancing Translational Sciences (NCATS), 2011)
The whole screen tested about 350,000 compounds, of which about 31,000 (8.9%) were called active. Another 15% or so got no clear call; they are omitted. The list comes from a sample in which actives are over-represented; it also holds similar structures and randomly drawn compounds. A call without a number means that no potency is given here. Unmarked numbers belong to inactive results. Calls come from the whole dose curve; as a rule, active = well fitted inhibition curve with a large enough effect; inconclusive = small, poorly fitted or top-dose-only effect; inactive = no such curve, though single readings can be large or run the other way.

biological target: Histone-lysine N-methyltransferase EHMT2 (Homo sapiens) (UniProt Q96KQ7); assay: qHTS Assay for Inhibitors of Histone Lysine Methyltransferase G9a; conditions: G9a H3K9 monomethylation, AlphaScreen, 2 h; series mostly up to 59 µM; note: nearly all actives have a fitted effect of over 75% in size
Sequence (Q96KQ7 913-1193 limits assumed): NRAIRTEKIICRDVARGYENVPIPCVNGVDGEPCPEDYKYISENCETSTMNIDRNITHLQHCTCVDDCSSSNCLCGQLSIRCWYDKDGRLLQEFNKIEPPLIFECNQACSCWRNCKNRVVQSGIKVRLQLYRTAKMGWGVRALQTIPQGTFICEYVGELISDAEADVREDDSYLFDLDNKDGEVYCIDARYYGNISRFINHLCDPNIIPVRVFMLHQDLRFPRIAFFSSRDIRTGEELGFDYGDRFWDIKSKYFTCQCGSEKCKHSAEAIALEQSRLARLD
Outline: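 Methyltransferase reactions run at room temperature for 2 h (20 nM enzyme, 500 nM biotin-H3K9 peptide, 20 uM SAM) after a 15 min compound preincubation; product detected by AlphaScreen beads and anti-H3K9me1 antibody.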
Potency is the fitted concentration of half-maximal effect.

Row | Compound | Potency | activity, negative = inhibition
1 | COc1cccc(-n2c(=O)c3c(C)c(C(=O)N(C)C)sc3n(Cc3cccc(C)c3)c2=O)c1 | inactive | –
2 | Brc1cccc(-c2nnn3c2nc(NC2CCCCC2)c2ccccc23)c1 | inactive | –
3 | CN(C)c1ccc(-c2nnc(-c3cccnc3)o2)cc1 | inactive | –
4 | COc1ccccc1-c1nnc(C2CCN(C(=O)c3ccc(Cl)cc3)CC2)o1 | inactive | –
5 | Cc1ccc2c(c1)C1CN(C)CCC1N2S(=O)(=O)c1cccc(F)c1 (configuration not stated) | inactive | –
6 | Clc1ccc(C[n+]2cc(-c3ccccc3)n3c2CCC3)cc1 | inactive | –
7 | COc1cccc(/C=C2\SC(=N)N(c3ccc(F)cc3)C2=O)c1 | inactive | –
8 | CCOC(=O)c1cc2c(=O)n3ccccc3nc2n(CC2CCCO2)c1=NC(=O)c1ccc(C(C)(C)C)cc1 (configuration not stated) | inactive | –
9 | CN1CCN(c2ccc([N+](=O)[O-])c(Sc3nc4ccccc4[nH]3)c2)CC1 | 10 µM (active) | –
10 | O=C(COc1cccc2ccccc12)Nc1cc(S(=O)(=O)N2CCOCC2)ccc1N1CCOCC1 | – | -25.6% [at 102 µM]
11 | Cc1cccc(N2Cc3ccccc3C2=NC(=O)c2ccc(Cl)nc2)c1 | 11.2 µM (active) | –
12 | Cc1cc(NC(=O)CN2CCC(O)(c3cccc(F)c3)CC2)no1 | 8.91 µM (active) | –
13 | O=c1[nH]c(N2CCOCC2)nc2ccccc12 | inactive | –
14 | Cc1cc(C(=O)O)ccc1[N+](=O)[O-] | – | 3.38% [at 0.501 µM]
15 | Cc1ccc(S(=O)(=O)NCCC(=O)NCc2ccc(Cl)cc2)cc1C | inactive | –
16 | Cc1csc(NC(=O)CSc2nc(=O)n(CCCN(C)C)c3c2CCC3)n1 | inactive | –
17 | O=C(/C=C/c1ccc(N2CCOCC2)cc1)c1ccccc1 | inactive | –
18 | CCOC(=O)c1ccc(Nc2cc(C)nc3nc(C)nn23)cc1 | 79.4 µM (active) | –
19 | O=C(Cn1nc([N+](=O)[O-])nc1Br)NC1CCCCC1 | inactive | –
20 | O=C(CCc1nc(CN2CCN(S(=O)(=O)c3ccc(F)cc3)CC2)no1)N1CCCCC1 | inactive | –
21 | CCC1CCCCN1S(=O)(=O)c1ccc(NC(=O)c2cc(=O)c3ccccc3o2)cc1 (configuration not stated) | inactive | –
22 | CC(c1nnc(SCC(=O)Nc2sccc2C#N)n1-c1ccc(Cl)cc1)N(C)C (configuration not stated) | 50.1 µM (active) | –
23 | COc1ccc(CNC(=O)CCc2c(C)nn(-c3ccc(N4CCCC4)nn3)c2C)cc1 | inactive | –

Row | Compound | Potency | activity, negative = inhibition
24 | Brc1ccc(C2=NCCC(c3ccccc3)O2)cc1 (configuration not stated) | inactive | –
25 | Cc1cc(C)c2oc(C(=O)Nc3ccc(S(=O)(=O)N4CCCCCC4)cc3)cc(=O)c2c1 | inactive | –
26 | C/C(=N/NC(=O)c1ccc(Br)o1)c1ccc(C)o1 | inactive | –
27 | Fc1ccc(COc2ccc(-c3nnco3)cc2)cc1 | – | 14.6% [at 102 µM]
28 | CN(C(=O)COC(=O)c1cc(-c2ccco2)nc2ccccc12)C1CCS(=O)(=O)C1 (configuration not stated) | 2.51 µM (active) | –
29 | NS(=O)(=O)c1ccc(NC(=O)COc2ccc(S(=O)(=O)NC3CCCCC3)cc2)cc1 | inactive | –
30 | COc1ccc(OC)c(-n2nnc(-c3nc(-c4cc(OC)c(OC)c(OC)c4)no3)c2C)c1 | inactive | –
31 | COc1cccc(C(=O)Nc2ccc(N3CCCC3)cc2)c1 | 4.47 µM (active) | –
32 | CNC(=S)N1N=C(c2ccccc2)CC1c1ccc(Br)cc1 (configuration not stated) | inactive | –
33 | COC(=O)c1ccc(NC(=O)CSc2nnc(Cc3cccn3C)n2-c2ccc(F)cc2)cc1 | 44.7 µM (active) | –
34 | Cc1ccc2nc(-c3ccncc3)cc(C(=O)Nc3ccc4c(c3)OCCO4)c2c1 | inactive | –
35 | O=C(CCn1ccc2cc(S(=O)(=O)N3CCCC3)ccc21)NCc1cccc(Cl)c1 | inactive | –
36 | CCN(CCCNC(=O)CSc1cc(=O)n(C)c2cc(Cl)ccc12)c1cccc(C)c1 | 17.8 µM (active) | –
37 | CC(C)C12CN3CC(C(C)C)(CN(C1)C3c1ccc(OCc3ccccc3)cc1)C2=O (configuration not stated) | inactive | –
38 | CCOC(=O)C1CN(S(=O)(=O)c2ccc(OC)cc2)c2cc(Cl)ccc2O1 (configuration not stated) | – | 34.7% [at 102 µM]
39 | Cc1ccc(Nc2c(-c3ccc(C)s3)nc3ccccn23)cc1 | inactive | –
40 | CCn1cc(CN2CCC(n3nccc3NC(=O)CCCc3ccccc3)CC2)c(C)n1 | inactive | –
41 | COc1ccc(OC)c(-n2c(-c3ccn[nH]3)n[nH]c2=S)c1 | 14.1 µM (active) | –
42 | CCOc1ccc(OCC)c(NC(=O)c2cc(C)nc3c2c(C)nn3-c2cccc(Cl)c2C)c1 | inactive | –
43 | CCOC(=O)c1ccc(NC(=O)CCS(=O)(=O)c2ccc3c(c2)oc(=O)n3C)cc1 | inactive | –
44 | Cc1cccc(C)c1NC(=O)CNC(=O)c1c(C)nn(-c2ccccc2)c1C | – | 1.23% [at 102 µM]
45 | CCOc1ccccc1NC(=O)COc1ccc(S(=O)(=O)N2CCCC2)cc1 | inactive | –
46 | COc1ccc(C(=O)NC2CCN(C(=S)Nc3ccccc3)CC2)cc1 | inactive | –

Row | Compound | Potency | activity, negative = inhibition
47 | S=c1[nH]nc(Nc2ccccc2)s1 | 1.12 µM (active) | –
48 | CC1CN(C(=S)Nc2ccc(Br)cc2Cl)CC(C)O1 (configuration not stated) | inactive | –
49 | CN(CC(=O)Nc1c(Cl)cccc1Cl)C(=O)CC1OC(=O)c2ccccc21 (configuration not stated) | inactive | –
50 | COc1cc(/C=C2\SC(=O)NC2=O)ccc1OCc1ccc(Cl)nc1 | – | 21.1% [at 2.33 µM]
51 | O=C(Cn1c[n+](CC(=O)c2ccc([N+](=O)[O-])cc2)cn1)c1ccc([N+](=O)[O-])cc1 | inactive | –
52 | O=C(NCc1ccccc1Cl)C1=Cc2cc(Br)ccc2OC1 | inactive | –
53 | O=C(COC(=O)C1CC2CCCC(C1)C2=O)NC(=O)c1ccccc1 (configuration not stated) | – | -4.63% [at 12.7 µM]
54 | O=C(Nc1ccc(F)cc1)N1CCCC(c2nc3c(nnn3Cc3ccccc3Cl)c(=O)[nH]2)C1 (configuration not stated) | inactive | –
55 | COc1ccc(C(=O)NC(=S)N2CCNC(=O)C2CC(=O)OC(C)C)cc1 (configuration not stated) | 25.1 µM (active) | –
56 | O=S(=O)(Oc1ccccc1C(=S)N1CCOCC1)c1ccc(Cl)cc1 | 31.6 µM (active) | –
57 | COc1cccc(CNC(=O)COC(=O)CN2C(=O)NC3(CCCCC3C)C2=O)c1 (configuration not stated) | – | 7.7% [at 12.7 µM]
58 | Cc1ccc2[nH]cc(CCCN3C(=O)c4ccccc4C3=O)c2c1 | 44.7 µM (active) | –
59 | CC(C)n1c(SCC(=O)Nc2ccccc2N2CCCCC2)nc2c1c(=O)n(C)c(=O)n2C | inactive | –
60 | CCN(CC(=O)Nc1ccc(OC)cc1)C(=O)CSCc1ccc(C)cc1 | – | -8.18% [at 12.7 µM]
61 | COc1ccc(NC(=O)NCc2ccc3c(c2)OCO3)c(OC)c1 | inactive | –
62 | O=C(NC(=O)c1ccccc1)NC(=O)c1ccccc1 | inactive | –
63 | CCC(C)n1c(-c2cc(OC)c(OC)c(OC)c2)nc2nc3ccccc3nc21 (configuration not stated) | inactive | –
64 | O=C(NC1CCCCC1)C1c2ccccc2C(=O)N1Cc1ccco1 (configuration not stated) | inactive | –
65 | Cc1ccn(CCC(=O)N2c3ccccc3CC2C)n1 (configuration not stated) | inactive | –
66 | COc1ccc(C(=O)Nc2ccc(F)cc2F)cc1 | – | 29.4% [at 12.7 µM]
67 | Cc1ccccc1C1=NC(C(F)(F)F)(C(F)(F)F)c2c(n(-c3ccc(F)cc3)c(=O)[nH]c2=O)N1 | inactive | –
68 | Cc1cccc(N2CCN(C(=O)Cn3ncc4c5ccccc5n(C)c4c3=O)CC2C)c1 (configuration not stated) | inactive | –
69 | CC1CCN(CCC(=O)Nc2ccccc2)CC1 | inactive | –

Row | Compound | Potency | activity, negative = inhibition
70 | CCc1nnc(NC(=O)Cc2cccs2)s1 | inactive | –
71 | CCc1nc(C)cn1S(=O)(=O)c1cc([N+](=O)[O-])ccc1Cl | inactive | –
72 | COCC1CCN(C(=O)C2CCC(=O)N(CC3CCCCC3)C2)CC1 (configuration not stated) | inactive | –
73 | CC(=O)C[C@@H](O)CC(=O)[C@H]1OC(=O)CCCCCCc2ccccc21 | – | 7.19% [at 0.501 µM]
74 | CCOc1ccc(N2CC(c3nc4ccccc4n3CCOc3ccc(OC)cc3)CC2=O)cc1 (configuration not stated) | inactive | –
75 | O=C(COc1ccccc1[N+](=O)[O-])N/N=C/c1ccc[nH]1 | inactive | –
76 | O=C(NCCN1CCOCC1)/C(=C/c1ccc(F)cc1)NC(=O)c1ccccc1 | inactive | –
77 | CCN(/N=C/c1ccccc1)c1cc(=O)n(C)c(=O)[nH]1 | inactive | –
78 | COc1cccc(CNCc2c(C(=O)O)n(Cc3ccc(C)cc3)c3cc(C)ccc23)c1OC | inactive | –
79 | Cc1ccc(N2CC(C(=O)N3CCC4(CC3)CC(=O)c3ccccc3O4)CC2=O)cc1C (configuration not stated) | – | 6.18% [at 0.501 µM]
80 | Cc1cc(-c2csc(N)n2)c(C)n1-c1ccccc1 | 11.2 µM (active) | –
81 | Cc1ccc(CN(C(=O)COc2ccc(Cl)cc2C)C2CCS(=O)(=O)C2)o1 (configuration not stated) | inactive | –
82 | O=C(COC(=O)c1ccccc1Br)Nc1nnc(-c2ccccc2)o1 | – | -5.03% [at 102 µM]
83 | COc1ccc(-c2nc3ccc(C(=O)NCc4ccc(C)cc4)cc3nc2-c2ccc(OC)cc2)cc1 | inactive | –
84 | CCc1cc2c(-c3ccccc3)cc(=O)oc2c2c1OCN(Cc1ccc(C)cc1)C2 | inactive | –
85 | O=C(OCc1nc2ccccc2[nH]1)C1CCCCC1 | inactive | –
86 | COc1ccccc1-n1c(SCC(=O)O)nc2sc3c(c2c1=O)CCC3 | inactive | –
87 | Cc1ccc(NC(=O)CSc2nnc(-c3cnccn3)n2Cc2ccco2)cc1C | – | 7.37% [at 12.7 µM]
88 | COc1ccc(S(=O)(=O)N2CCN(C(C)C(=O)Nc3ccc(C(C)C)cc3)CC2)cc1 (configuration not stated) | inactive | –
89 | c1nc(COc2nsnc2N2CCOCC2)cs1 | – | 15.5% [at 2.33 µM]
90 | Cc1ccc(S(=O)(=O)NCC(=O)N(CC(=O)NCC2CCCO2)c2cccc(F)c2)cc1 (configuration not stated) | – | -4.98% [at 102 µM]
91 | Cc1ccc(-c2nn3c(=O)cc(CN4CCN(S(=O)(=O)c5ccc(Cl)cc5)CC4)nc3s2)cc1 | inactive | –
92 | COc1ccc(NC(=O)CN2CCCN(Cc3ccccc3)S2(=O)=O)cc1 | inactive | –
